Experimental data from PubChem BioAssay (NCATS).
Values joined by “and” are separate entries in the source; they are usually repeats but may differ in a detail not shown here. Equal values may be shown once. Results filed as inconclusive are left out. A number with no mark means an inactive call. Active and inactive are the calls of the source. Calls follow the shape of the dose curve; as a rule, active = well fitted curve in the direction sought with a large enough effect; inconclusive = small, poorly fitted or top-dose-only effect, or another doubt; inactive = no such curve, though single readings can be large; an effect the other way counts as inactive or inconclusive.

Key:
[1] = molecular target: Cellular tumor antigen p53 (Homo sapiens) (UniProt P04637); assay: Primary qHTS for small molecule compounds that upregulate eGFP-tagged delta133p53alpha (in N-terminal) cells. (AID 2060322); settings: NCI-H358 eGFP-delta133p53alpha fluorescence, 24 h; activation: hits give high values; also: nearly all actives have a fitted effect of over 75% in size;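 as to activation: series mostly up to about 56 µM; 0% = DMSO vehicle and 100% = reference activator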
In short: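 NCI-H358 cells pre-induced 24 h with 10 ng/ml doxycycline to express N-terminal eGFP-delta133p53alpha, then dosed 24 h at 37C without doxycycline; fixed, Hoechst-stained, GFP intensity by laser scanning cytometry, normalized to DMSO (0%) and 57.5 uM 5-azacytidine (100%).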

[2] = BET inhibitor-based combinations targeting novel dependencies in MECOM-rearranged (r) AML: SET-2 cell line (AID 2202231); settings: SET-2 AML cells viability, CellTiter-Glo luminescence, 48 h; viability: hits give low values, concentration not given here; also: nearly all actives have a fitted effect of over 35% in size;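 as to viability: plate controls were DMSO treated cells for no effect and wells without cells for full effect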
In short: (§1)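 Cells were plated at 500 per well and exposed to an 11-point dose series of each drug for 48 hr. Viability was measured by CellTiter-Glo luminescence, normalized to DMSO and empty-well controls, and summarized as AUC and per-cell-line Z-AUC.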

[3] = BET inhibitor-based combinations targeting novel dependencies in MECOM-rearranged (r) AML: OCI-AML3 cell line (AID 2202232); settings: Potency: OCI-AML3 viability; also: nearly all actives have a fitted effect of over 35% in size
In short: as §1

[4] = BET inhibitor-based combinations targeting novel dependencies in MECOM-rearranged (r) AML: MV-4-11 cell line (AID 2202233); also: nearly all actives have a fitted effect of over 45% in size
In short: (§2)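 Activity is given as area under the curve and as Z-AUC, mean-centred within each cell line. It comes from 11-point dose curves normalized to DMSO and empty wells. CellTiter-Glo luminescence was read after 48 hr drug exposure of 500 cells/well.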

[5] = BET inhibitor-based combinations targeting novel dependencies in MECOM-rearranged (r) AML: UCSD-AML1 cell line (AID 2202235); also: nearly all actives have a fitted effect of over 40% in size
In short: as §2

[6] = BET inhibitor-based combinations targeting novel dependencies in MECOM-rearranged (r) AML: AML-194 cell line (AID 2202237; also: nearly all actives have a fitted effect of over 40% in size)
In short: as §1

[7] = BET inhibitor-based combinations targeting novel dependencies in MECOM-rearranged (r) AML: HNT-34 cell line (AID 2202234); also: nearly all actives have a fitted effect of over 35% in size
In short: as §2

[8] = BET inhibitor-based combinations targeting novel dependencies in MECOM-rearranged (r) AML: AML-191 cell line (AID 2202236; also: nearly all actives have a fitted effect of over 35% in size)
In short: as §1
Potency is read from the fitted curve at half-maximal effect.

Chain of Cellular tumor antigen p53 (Homo sapiens) (P04637 whole entry, looked up): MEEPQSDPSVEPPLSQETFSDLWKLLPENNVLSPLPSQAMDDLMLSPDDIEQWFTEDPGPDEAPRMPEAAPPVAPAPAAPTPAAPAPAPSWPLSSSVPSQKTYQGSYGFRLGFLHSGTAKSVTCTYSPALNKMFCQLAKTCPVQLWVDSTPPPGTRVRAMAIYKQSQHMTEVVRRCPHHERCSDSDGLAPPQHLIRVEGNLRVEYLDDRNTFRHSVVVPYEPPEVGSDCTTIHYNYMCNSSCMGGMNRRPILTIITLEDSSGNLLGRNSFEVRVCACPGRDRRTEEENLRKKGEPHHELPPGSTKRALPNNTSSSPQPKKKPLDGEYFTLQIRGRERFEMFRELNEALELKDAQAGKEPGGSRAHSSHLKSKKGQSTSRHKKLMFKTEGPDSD

SMILES | activation [1] | viability [2] [%] | Potency [3] | Potency [4] | Potency [5] | Potency [6] | Potency [1] | Potency [2] | Potency [7] | Potency [8]
C[C@@H]1CN(c2c(F)c(N)c3c(=O)c(C(=O)O)cn(C4CC4)c3c2F)C[C@H](C)N1 | 22.7% | 102 | inactive | inactive | inactive | inactive | – | – | – | –
Cc1cc(Nc2ncc3c(n2)N(C)C(=O)N(c2cc(NC(=O)c4cccc(C(F)(F)F)c4)ccc2C)C3)n(C)n1 | – | – | 0.296 µM (active) | – | 0.417 µM (active) | – | 0.432 µM (active) | 0.833 µM (active) | 0.0263 µM (active) | 0.235 µM (active)
CC(N)C12CC3CC(CC(C3)C1)C2 (configuration not stated) | -14.2% and 12.7% | 106 | inactive | inactive | inactive | inactive | – | – | – | inactive
COc1cccc(OC)c1-c1cc(C(=O)NC2(C(=O)O)C3CC4CC(C3)CC2C4)nn1-c1ccnc2cc(Cl)ccc12 (configuration not stated) | -14.3% | 114 | inactive | – | inactive | inactive | – | – | inactive | inactive
O=c1cc(N2CCOCC2)oc2c(-c3cccc4c3sc3ccccc34)cccc12 | 27.5% | – | 8.33 µM (active) | 4.17 µM (active) | – | – | – | 9.34 µM (active) | – | 5.9 µM (active)
O=C(O)[C@@H](c1ccc(OCc2ccc3ccccc3n2)cc1)C1CCCC1 | -11.6% | 99.7 | inactive | 13.2 µM (active) | inactive | inactive | – | – | – | inactive
COc1cc(F)c(C(C)C)cc1-c1ccc(C(F)(F)F)cc1CN1C(=O)O[C@H](c2cc(C(F)(F)F)cc(C(F)(F)F)c2)[C@@H]1C | -9.08% | 105 | inactive | – | inactive | – | – | – | inactive | inactive
O=C(Nc1cc(Cl)cc2c1[nH]c1cnccc12)c1cccnc1 | 15.9% | 102 | inactive | inactive | inactive | inactive | – | – | – | –
c1coc(CNc2ncnc3nc[nH]c23)c1 | -14.3% | 107 | inactive | inactive | inactive | inactive | – | – | – | –
OC[C@H]1O[C@@H](O[C@@H]2[C@@H](CO)O[C@](O)(CO)[C@H]2O)[C@H](O)[C@@H](O)[C@H]1O | 10% | 108 | inactive | inactive | – | inactive | – | – | – | inactive
CCN(CC)CCCCNc1ncc2cc(-c3cc(OC)cc(OC)c3)c(NC(=O)NC(C)(C)C)nc2n1 | 27.9% | – | 16.6 µM (active) | 11.8 µM (active) | – | 16.6 µM (active) | – | 20.9 µM (active) | – | 18.6 µM (active)
O=C1C(Cl)=C(NCCN2CCOCC2)C(=O)c2ncccc21 | – | – | 3.72 µM (active) | – | 8.33 µM (active) | 7.42 µM (active) | 27.3 µM (active) | 3.72 µM (active) | 5.9 µM (active) | 7.42 µM (active)
CN1CCCN=C1/C=C/c1cccs1 | -2.82% | 73.8 | inactive | inactive | 2.95 µM (active) | inactive | – | – | – | –
CCCCCNC(=O)N1CCC(CN(Cc2ccc(Cl)cc2)Cc2ccc([N+](=O)[O-])s2)C1 (configuration not stated) | -3.18% | – | 18.6 µM (active) | 20.9 µM (active) | inactive | inactive | – | 20.9 µM (active) | – | –
NC(=O)c1cccc(-c2cccc(OC(=O)NC3CCCCC3)c2)c1 | -16.3% | 103 | inactive | – | inactive | inactive | – | – | inactive | inactive
CC1=C(C)C(=O)C(C(CCCCCC(=O)O)c2ccccc2)=C(C)C1=O (configuration not stated) | -10.7% and 34% | 93.3 | inactive | inactive | inactive | inactive | – | – | – | inactive
CC(C(C)N1CC(=O)NC(=O)C1)N1CC(=O)NC(=O)C1 (configuration not stated) | 25.1% | 107 | 5.9 µM (active) | 1.18 µM (active) | – | inactive | – | – | – | 9.34 µM (active)
COc1ccc(-c2oc3c(CC=C(C)C)c(O)cc(O)c3c(=O)c2O)cc1 | -9.57% | 97 | inactive | – | inactive | inactive | – | – | inactive | inactive
CC(=O)O[C@H]1C[C@@H]2CC[C@H]3[C@H]4C[C@H]([N+]5(C)CCCCC5)[C@@H](OC(C)=O)[C@@]4(C)CC[C@@H]3[C@@]2(C)C[C@H]1[N+]1(C)CCCCC1 | 5.41% | 114 | inactive | inactive | inactive | inactive | – | – | – | inactive
COc1cc2c(cc1OC)[C@@H]1C(=O)c3ccc4c(c3O[C@@H]1CO2)C=CC(C)(C)O4 | -3.86% | – | 0.525 µM (active) | 6.61 µM (active) | – | 20.9 µM (active) | – | 13.2 µM (active) | – | 9.34 µM (active)
COc1cc([C@@H]2c3cc4c(cc3[C@H](O)[C@H]3COC(=O)[C@H]23)OCO4)cc(OC)c1OC | 24.1% | – | 0.0372 µM (active) | – | 0.0417 µM (active) | – | – | 0.0372 µM (active) | – | 0.0372 µM (active)
